Results filed as inconclusive are left out. Activity calls are given as the source filed them. How the source made its calls, unless noted: active means hit-call score of the fitted dose curve at least 0.9, where 1 is the maximum; inconclusive means response in the unintended direction; inactive means score below 0.9.

As usually defined, the AC50 is the concentration at which the activity in the assay is half-maximal.

Experiment [1] in a line: Tanguay_ZF_120hpf_NC_legacy: (Legacy) Oregon State University Tanguay Lab 120 Hour Post-fertilization zebrafish Assay for Notochord and Tail Malformation (AID 2283656). The method in brief: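 Binary scoring of notochord distortion by brightfield microscopy; embryos dying were not scored. Wild-type Tropical 5D embryos, chorion removed, exposed singly and statically from 6 to 120 hpf, 28C, sealed, 0.64% DMSO.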

Read-out in experiment [2]: solute carrier (SLC10A1), SLC10A1 (gene 6554)
As to the kind of experiment: LTEA_HepaRG_SLC10A1: Life Technologies and Expression Analysis (LTEA) Assay for solute carrier (SLC10A1) using HepaRG (AID 2283657; active means hit-call score of the fitted dose curve at least 0.9, where 1 is the maximum; inactive means score below 0.9). To be noted: mRNA level, 48 h; actives raise or lower the signal. The essentials:
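Cryopreserved HepaRG cells are thawed, plated and cultured 48 h; medium is then switched to serum-free induction medium and chemicals added (8 points, max 100 uM, 0.5% DMSO). After 48 h, RNA is isolated and SLC10A1 quantified by qRT-PCR.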

Read-out in experiment [3]: matrix metalloproteinase-1 (MMP1), MMP1 (gene 4312)
As to the kind of experiment: LTEA_HepaRG_MMP1: Life Technologies and Expression Analysis (LTEA) Assay for matrix metalloproteinase-1 (MMP1) using HepaRG (AID 2283658; active means hit-call score of the fitted dose curve at least 0.9, where 1 is the maximum; inactive means score below 0.9). The following applies: mRNA level, 48 h; actives raise or lower the signal. The method in brief: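 HepaRG, ~100,000 cells/well, 48 h pre-culture; serum-free induction medium; test chemical 8 conc (max 100 uM, half-log), duplicate, 48 h; 0.5% DMSO; qRT-PCR MMP1, housekeeping-normalized; gain/loss fit vs DMSO.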

Read-out in experiment [4]: ABC Transporter (ABCB1), ABCB1 (gene 5243)
The experiment in a line: CLD_ABCB1_6hr: CellzDirect (CLD) Gene Expression Assay for ABC Transporter (ABCB1) at 6 hours (AID 2283659).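 Further: hits raise ABCB1 transcript above the DMSO vehicle baseline.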 The essentials:
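ABCB1 transcript measured by quantitative nuclease protection assay, chemiluminescent read-out, 6 h after dosing human hepatocyte cultures (0.2% DMSO vehicle, daily redosing). Activity fitted as increase over DMSO baseline; cytotoxicity flagged by phase-contrast morphology.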

Read-out in experiment [5]: alkyl and aryl transferase (GSTA2), GSTA2 (gene 2939)
The experiment in a line: CLD_GSTA2_6hr: CellzDirect (CLD) Gene Expression Assay for alkyl and aryl transferase (GSTA2) at 6 hours (AID 2283666). The essentials:
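GSTA2 transcript induction at 6 h, quantified by nuclease protection (qNPA) with chemiluminescent detection, in human liver primary hepatocytes exposed to several compound concentrations with 0.2% DMSO as baseline; phase-contrast morphology annotated apparent cytotoxicity.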

The nature of experiment [6]: Tanguay_ZF_120hpf_TR_legacy: (Legacy) Oregon State University Tanguay Lab 120 Hour Post-fertilization zebrafish Assay for Touch Response (AID 2283667). The method in brief:
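Readout is presence or absence of touch response in 120 hpf zebrafish larvae, assessed by brightfield observation after continuous static exposure at 28C. Final vehicle was 0.64% (vol/vol) DMSO.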

Read-out in experiment [7]: sulfotransferase (SULT2A), SULT2A1 (gene 6822)
As to the kind of experiment: CLD_SULT2A_6hr: CellzDirect (CLD) Gene Expression Assay for sulfotransferase (SULT2A) at 6 hours (AID 2283669).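 Further: hits raise transcript level above the DMSO vehicle baseline.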 The method in brief:
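Measured 6 h after dosing, SULT2A1 mRNA in human hepatocyte lysates was quantified by S1 nuclease protection with chemiluminescent detection. Increases fitted against 0.2% DMSO vehicle baseline; phase-contrast cytotoxicity recorded yes/no.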

Experiment [8] is described as follows: CLD_ACTIN_24hr: CellzDirect (CLD) Gene Expression Assay for Baseline Control (Actin) at 24 hours (AID 2283670). The method in brief:
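This 24 h qNPA (S1 nuclease protection, chemiluminescence) actin transcript readout in cultured human liver primary cells serves as baseline control. Signal is fitted upward relative to 0.2% DMSO; chemicals tested at multiple concentrations across two donor preparations.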

Read-out in experiment [9]: Cytochrome P450 (CYP24A1_1), CYP24A1 (gene 1591)
As to the kind of experiment: LTEA_HepaRG_CYP24A1_1: Life Technologies and Expression Analysis (LTEA) Assay for Cytochrome P450 (CYP24A1_1) using HepaRG (AID 2283671; active means hit-call score of the fitted dose curve at least 0.9, where 1 is the maximum; inactive means score below 0.9). To be noted: mRNA level, 48 h; actives raise or lower the signal. The method in brief: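 Cultures of human HepaRG were treated in duplicate for 48 h (0.5% DMSO vehicle, highest dose 100 uM). CYP24A1 mRNA by qRT-PCR, normalized to ACTB, GAPDH, POLR2A.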

Read-out in experiment [10]: glucuronosyltransferase (UGT1A1), UGT1A1 (gene 54658)
As to the kind of experiment: CLD_UGT1A1_6hr: CellzDirect (CLD) Gene Expression Assay for glucuronosyltransferase (UGT1A1) at 6 hours (AID 2283672). The essentials: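 UGT1A1 mRNA induction, read by quantitative nuclease protection assay, 6 h after dosing primary human hepatocytes (two donors, 0.2% DMSO vehicle). Gain of signal fitted relative to vehicle.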

Read-out in experiment [11]: Cytochrome P450 2B6 (Homo sapiens) (UniProt P20813)
The experiment in a line: CLD_CYP2B6_6hr: CellzDirect (CLD) Gene Expression Assay for xenobiotic metabolism (CYP2B6) at 6 hours (AID 2283677).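 Further: actives raise CYP2B6 transcript above DMSO baseline so AC50 marks an inducer.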 The method in brief:
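CYP2B6 transcript levels, read by chemiluminescent qNPA, were fitted for increase versus DMSO baseline; cultured human liver hepatocytes from two donor preparations were harvested 6 h after exposure to test chemicals at multiple concentrations.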

Read-out in experiment [12]: Broad substrate specificity ATP-binding cassette transporter ABCG2 (Homo sapiens) (UniProt Q9UNQ0)
The experiment in a line: CLD_ABCG2_6hr: CellzDirect (CLD) Gene Expression Assay for ABC Transporter (ABCG2) at 6 hours (AID 2283660). The method in brief: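 ABCG2 mRNA induction measured by qNPA chemiluminescence in human primary hepatocyte cultures, 6 h post-dose. Chemicals tested at several concentrations against a 0.2% DMSO vehicle; positive-direction fit relative to DMSO.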

Read-out in experiment [13]: organic anion transporter (SLCO1B1), SLCO1B1 (gene 10599)
The experiment in a line: CLD_SLCO1B1_6hr: CellzDirect (CLD) Gene Expression Assay for organic anion transporter (SLCO1B1) at 6 hours (AID 2283668).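 Further: active means mRNA induction above DMSO baseline.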 The method in brief: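 SLCO1B1 mRNA induction measured 6 h after dosing by quantitative nuclease protection with chemiluminescent read-out, in human primary hepatocyte cultures given chemicals at several concentrations (vehicle 0.2% DMSO). Increase over DMSO baseline fitted; morphology-based cytotoxicity annotated yes/no.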

Read-out in experiment [14]: ABC Transporter (ABCB11), ABCB11 (gene 8647)
As to the kind of experiment: CLD_ABCB11_6hr: CellzDirect (CLD) Gene Expression Assay for ABC Transporter (ABCB11) at 6 hours (AID 2283675).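 Further: hits raise ABCB11 mRNA level so AC50 marks induction.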 The method in brief:
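Read-out was ABCB11 mRNA gain of signal by quantitative nuclease protection assay, relative to 0.2% DMSO vehicle, 6 h post-dose. Cells were primary human hepatocytes from two donors, treated across multiple concentrations; phase-contrast cytotoxicity noted yes/no.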

In experiment [15] the test system is Thyroperoxidase (TPO), gene 54314. The experiment in a line: CCTE_Simmons_AUR_rTPO: CCTE's Amplex UltraRed Assay for Thyroperoxidase (TPO) Inhibition, Simmons Lab (AID 2283662).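 Further: potency for loss of signal meaning inhibition of peroxidase activity.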 The essentials:
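Rat thyroid microsomes (5 ug protein) with 25 uM Amplex UltraRed and 300 uM H2O2 in 200 mM phosphate buffer, 30 min at 37C in dark; fluorescence 544/590 nm. Eight concentrations, 5 nM–87.5 uM final, 0.5% DMSO, triplicate biological replicates.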

Experiment [16] is described as follows: CCTE_Simmons_CellTiterGLO_HEK293T: Viability Assessment in CCTE's Assays for Thyroperoxidase (TPO) Inhibition, Simmons Lab (AID 2283665).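 Further: cells exposed to compound for 24 h before readout; actives reduce ATP signal below DMSO vehicle meaning cytotoxicity.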 The essentials:
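Cells were seeded overnight, then exposed to an eight-point series up to 87.5 uM final for 24 hours. CellTiter-Glo reagent was added and luminescence read after 20 min, giving ATP-based viability versus DMSO.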
(In general: Cellular ATP, detected with luciferase, serves as a proxy for viable cell number.)

Read-out in experiment [17]: xenobiotic metabolism (CYP1A1), CYP1A1 (gene 1543)
The experiment in a line: CLD_CYP1A1_24hr: CellzDirect (CLD) Gene Expression Assay for xenobiotic metabolism (CYP1A1) at 24 hours (AID 2283673).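 Further: CYP1A1 mRNA level by quantitative nuclease protection with chemiluminescence.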 The method in brief: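 Transcript levels were read at 24 h by qNPA chemiluminescence in human liver primary cells. Cells got daily fresh dosing at multiple concentrations (vehicle 0.2% DMSO). Induction fitted upward against DMSO; phase-contrast cytotoxicity annotated.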

Experiment [18] is described as follows: CLD_ACTIN_6hr: CellzDirect (CLD) Gene Expression Assay for Baseline Control (Actin) at 6 hours (AID 2283676).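 Further: active means increased actin mRNA relative to DMSO vehicle.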 The essentials: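 Baseline actin transcript level measured by qNPA (S1 nuclease protection, chemiluminescence) in human hepatocyte cultures 6 h after chemical exposure; 0.2% DMSO vehicle as reference, cytotoxicity noted from morphology.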
Read-out in experiment [19]: xenobiotic metabolism (CYP1A1), CYP1A1 (gene 1543)
The experiment in a line: CLD_CYP1A1_6hr: CellzDirect (CLD) Gene Expression Assay for xenobiotic metabolism (CYP1A1) at 6 hours (AID 2283661). The method in brief:
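Read-out 6 h post-dose: qNPA chemiluminescent quantitation of transcript induction against 0.2% DMSO. Cells were cultured primary human hepatocytes from two separate donor preparations; phase-contrast morphology annotated apparent cytotoxicity.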

Sequence of Broad substrate specificity ATP-binding cassette transporter ABCG2 (Homo sapiens) (Q9UNQ0 whole entry, looked up): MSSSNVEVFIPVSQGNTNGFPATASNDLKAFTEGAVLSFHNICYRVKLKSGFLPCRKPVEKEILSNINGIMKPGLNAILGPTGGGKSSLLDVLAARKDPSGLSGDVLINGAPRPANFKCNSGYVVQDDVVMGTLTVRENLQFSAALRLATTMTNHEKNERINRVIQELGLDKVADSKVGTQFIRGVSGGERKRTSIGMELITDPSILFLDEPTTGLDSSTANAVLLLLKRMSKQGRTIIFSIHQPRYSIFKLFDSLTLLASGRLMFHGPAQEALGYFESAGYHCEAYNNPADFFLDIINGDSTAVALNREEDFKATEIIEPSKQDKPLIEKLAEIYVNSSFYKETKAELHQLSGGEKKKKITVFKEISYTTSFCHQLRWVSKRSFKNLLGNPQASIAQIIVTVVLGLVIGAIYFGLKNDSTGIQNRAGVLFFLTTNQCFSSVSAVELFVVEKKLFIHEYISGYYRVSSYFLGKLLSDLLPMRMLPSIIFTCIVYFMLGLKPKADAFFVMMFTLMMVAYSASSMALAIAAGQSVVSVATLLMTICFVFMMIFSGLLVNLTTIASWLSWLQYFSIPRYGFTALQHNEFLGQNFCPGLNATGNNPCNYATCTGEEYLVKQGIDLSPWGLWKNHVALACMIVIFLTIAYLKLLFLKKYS

Consider `CNC(=O)Oc1cccc2c1OC(C)(C)O2`, for which the outcome in experiment [1], in experiment [2], in experiment [3], in experiment [4], in experiment [5] and in experiment [6] was inactive. Further, the call in [7], in experiment [8], in experiment [9] and in experiment [10] was inactive. Moreover, the AC50 in experiment [11] is 2.74 µM (active).
Consider `CCc1cccc(CC)c1N(COC)C(=O)CCl`, for which the molecule was classed as inactive in [1], in experiment [2], in experiment [3], in experiment [12], in [5] and in experiment [6]. Besides, the outcome in experiment [13], in [7], in experiment [9], in [10] and in [14] was inactive.
`CCOP(=S)(Oc1cnc(C(C)(C)C)nc1)OC(C)C` (configuration not stated): the molecule was classed as inactive in experiment [1], in experiment [3], in experiment [12], in experiment [5], in experiment [6] and in experiment [13]. Besides, the outcome in experiment [9] and in experiment [10] was inactive. The AC50 was 16.5 µM (active) in experiment [2]; 36.2 µM (active) in experiment [15]; 31.4 µM (active) in experiment [16]; 10.8 µM (active) in [7]; 27.4 µM (active) in experiment [14].
As to `CSc1nc(NC(C)C)nc(NC(C)C)n1`, the outcome in experiment [1], in [3], in experiment [4], in [12], in [5] and in experiment [6] was inactive. The call in experiment [13], in [7], in [9] and in experiment [10] was inactive. Besides, the AC50 in experiment [2] is 61.6 µM (active); in experiment [17], 6.14 µM (active).
Regarding `CNC(=O)ON=C(SC)C(=O)N(C)C`, the outcome in experiment [1], in experiment [12], in [5], in [6], in experiment [13] and in [7] was inactive. Moreover, the molecule was classed as inactive in experiment [8] and in experiment [10].
Take `CC1=NNC(=O)N(/N=C/c2cccnc2)C1`: the molecule was called inactive in experiment [1], in experiment [12], in [5], in [6], in experiment [13] and in experiment [7]. Besides, the outcome in experiment [10], in [14] and in [18] was inactive. For the same molecule, in experiment [17], the AC50 is 4.96 µM (active).
As to `O=C(O)c1cc(Oc2ccc(C(F)(F)F)cc2Cl)ccc1[N+](=O)[O-]`, the call in experiment [1], in experiment [12], in [19], in [6], in experiment [10] and in [14] was inactive. Further, the AC50 in experiment [7] is 0.00442 µM (active).

These data come from PubChem BioAssay (EPA / NIEHS).
